According to PubChem BioAssay (NCATS):
“And” between values parts separate entries of the source, which are not always exact repeats. Equal values may be shown once. A number with no mark means an inactive call. Results filed as inconclusive are left out. The source made the active and inactive calls. Calls follow the shape of the dose curve; as a rule, active = well fitted curve in the direction sought with a large enough effect; inconclusive = small, poorly fitted or top-dose-only effect, or another doubt; inactive = no such curve, though single readings can be large; an effect the other way counts as inactive or inconclusive.

biological target: Cytochrome P450 3A4 (Homo sapiens) (UniProt P08684); experiment: qHTS Assay for Activators of Cytochrome P450 3A4 (AID 885); conditions: recombinant CYP3A4, Luciferin-PPXE luminescence, 60 min; series mostly up to 57.1 µM; activity change, positive = activation: at the top concentration; also: nearly all actives have a fitted effect of over 65% in size
Summary of the method: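 Human CYP3A4 (20 nM) with Luciferin-PPXE at 25 uM (its KM) in 200 mM KPO4; 10 min compound preincubation, then NADPH regeneration and 60 min reaction at RT. Luciferin read by luminescence; normalized to 57 uM ketoconazole full inhibition.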

Cytochrome P450 3A4 (Homo sapiens), sequence (P08684 whole entry, looked up): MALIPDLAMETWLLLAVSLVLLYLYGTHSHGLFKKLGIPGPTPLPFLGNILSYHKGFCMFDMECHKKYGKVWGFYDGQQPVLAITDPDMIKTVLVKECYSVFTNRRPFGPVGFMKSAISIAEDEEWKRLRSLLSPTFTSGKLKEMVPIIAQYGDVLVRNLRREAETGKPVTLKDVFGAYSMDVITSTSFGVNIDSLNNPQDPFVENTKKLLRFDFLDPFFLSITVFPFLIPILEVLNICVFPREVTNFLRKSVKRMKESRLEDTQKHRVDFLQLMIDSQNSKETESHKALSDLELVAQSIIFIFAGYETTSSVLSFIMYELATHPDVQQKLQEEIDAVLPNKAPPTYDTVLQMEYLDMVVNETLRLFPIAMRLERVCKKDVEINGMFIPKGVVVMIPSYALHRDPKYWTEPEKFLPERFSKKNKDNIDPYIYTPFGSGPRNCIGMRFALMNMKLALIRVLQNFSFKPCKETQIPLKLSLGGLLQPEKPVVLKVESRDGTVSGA

Compound | activity change, positive = activation
C#CCCCO/N=C1/C[C@@H](O)[C@@H](O)[C@@H]2[C@@H]3C(=O)N(C4CCCCC4)C(=O)[C@H]3CC[C@H]12 | -57% [at 11.4 µM]
CCCNC(=O)OC[C@@H]1O[C@H](CCON=C(C)C)C=C[C@@H]1Oc1ccc(OC)cc1 | -58.2% [at 11.4 µM]
COc1ccc(COC(=O)N/N=C2/C[C@@H](O)[C@@H](O)[C@@H]3[C@@H]4C(=O)N(c5cccc(Oc6ccccc6)c5)C(=O)[C@H]4CC[C@@H]23)cc1 | -30.5% [at 11.4 µM]
C/C(CCN1CCc2nc(-c3ccccc3)c(-c3ccccc3)cc2C1)=N\O[C@@H](C)c1cn([C@H](CO)Cc2ccccc2)nn1 | -54.2% [at 11.4 µM] and -52.4% [at 11.4 µM]
C/C(CCN1CCc2nc(-c3ccccc3)c(-c3ccccc3)cc2C1)=N\O[C@@H](C)CN1CCCc2nc(C)c(C)cc21 | -58.8% [at 11.4 µM]
C/C(CCC(=O)OC[C@@H]1O[C@H](C#Cc2ccccc2)C=C[C@@H]1Oc1ccc(C)cc1)=N/OC[C@@H](C)[C@H](OCc1ccccc1)C(C)C | -45.8% [at 11.4 µM]
CC(C)C(=O)N[C@@H]1CCCN1C(=O)/C=C\c1ccccc1 | -30.2% [at 11.4 µM]
CCc1cc2c(nc1CC)CCN(CC/C(C)=N/OC[C@@H](O)[C@@H]1O[C@@H]3OC(C)(C)O[C@@H]3[C@H]1O)C2 | -30.5% [at 11.4 µM]
CO[C@H]1COC(=O)C/C=C\[C@H](C)COC(=O)[C@@H](OCc2ccccc2)/C=C\[C@@H]1C | -41.2% [at 11.4 µM]

biological target: Cytochrome P450 2D6 (Homo sapiens) (UniProt P10635); experiment: qHTS Assay for Inhibitors and Substrates of Cytochrome P450 2D6 (AID 891); conditions: recombinant CYP2D6, luciferin-ME EGE luminescence; series mostly up to 11.4 µM; activity change, negative = inhibition: at the top concentration; also: nearly all actives have a fitted effect of over 60% in size; also: potency is read from the fitted curve at half-maximal effect;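 as to activity change, negative = inhibition: luciferin methyl ether substrate demethylated by CYP2D6 with NADPH regeneration; % is scaled to controls: 0 for no effect and ±100 for the full control effect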
Summary of the method: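 Human CYP2D6 (5 nM) with 30 uM Luciferin-ME EGE (at Km) in 100 mM KPO4, compound preincubated 10 min, then NADPH regeneration system for 60 min at room temperature. Luciferin read by luminescence; normalized to 1.43 uM quinidine.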

Cytochrome P450 2D6 (Homo sapiens), sequence (P10635 whole entry, looked up): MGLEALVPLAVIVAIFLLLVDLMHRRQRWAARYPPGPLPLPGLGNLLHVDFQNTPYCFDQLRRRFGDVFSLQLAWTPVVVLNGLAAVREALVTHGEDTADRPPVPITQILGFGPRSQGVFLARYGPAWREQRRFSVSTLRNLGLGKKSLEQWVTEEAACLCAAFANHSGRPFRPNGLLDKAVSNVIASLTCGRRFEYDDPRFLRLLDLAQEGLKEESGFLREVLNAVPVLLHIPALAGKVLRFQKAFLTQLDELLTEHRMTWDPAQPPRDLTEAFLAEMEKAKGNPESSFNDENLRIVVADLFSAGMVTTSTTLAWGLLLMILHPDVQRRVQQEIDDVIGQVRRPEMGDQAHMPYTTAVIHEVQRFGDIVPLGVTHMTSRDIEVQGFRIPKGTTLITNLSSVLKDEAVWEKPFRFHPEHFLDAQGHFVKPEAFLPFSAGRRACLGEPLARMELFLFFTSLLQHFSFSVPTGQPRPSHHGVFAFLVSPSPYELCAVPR

Compound | Potency | activity change, negative = inhibition
CO/N=C(\C)CCN1CCCc2nc(C)c(C)cc21 | 3.98 µM (active) | 
CC(=O)OC[C@H]1O[C@@H](ON=C(C)C)[C@H](OC(C)=O)[C@@H](OC(C)=O)[C@H]1OC(C)=O | 3.16 µM (active) | 
CC(C)=CCC/C(C)=C/CO/N=C1/C[C@@H](O)[C@@H](O)[C@@H]2[C@@H]3C(=O)N(C(C)(C)C)C(=O)[C@H]3CC[C@H]12 |  | 32.2%
CCN1C(=O)[C@H]2[C@H]3[C@H](O)[C@H](O)C/C(=N/O[C@@H]4O[C@H](COC(C)=O)[C@@H](OC(C)=O)[C@H](OC(C)=O)[C@H]4OC(C)=O)[C@@H]3CC[C@@H]2C1=O | 3.98 µM (active) | 
CCOC(=O)N/N=C1/C[C@@H](O)[C@@H](O)[C@@H]2[C@@H]3C(=O)N(Cc4ccccc4)C(=O)[C@H]3CC[C@@H]12 |  | 21.6%
CC(C)(C)N1C(=O)[C@H]2[C@@H]3[C@H](O)[C@H](O)CC(=O)[C@H]3CC[C@H]2C1=O |  | 26.7%
CC(=O)OC[C@@H]1O[C@H](C/C=N\O[C@@H]2O[C@H](COC(C)=O)[C@@H](OC(C)=O)[C@H](OC(C)=O)[C@H]2OC(C)=O)C=C[C@@H]1OC(C)=O | 3.98 µM (active) | 
CCc1cc2c(nc1CC)CCN(CC/C(C)=N/O[C@@H]1O[C@H](COC(C)=O)[C@H](OC(C)=O)[C@H](OC(C)=O)[C@H]1OC(C)=O)C2 | 3.98 µM (active) | 
CO[C@@H]1COC(=O)CCC[C@@H](C)[C@H](OC)COC(=O)CCC[C@H]1C |  | 34.5%
CC(C)=NOC[C@@H](O)COCc1ccco1 |  | 28.9%
CCOC(=O)CCN1C(=O)[C@H]2[C@H]3[C@H](O)[C@H](O)C/C(=N/O[C@@H]4O[C@@H](COC(C)=O)[C@@H](OC(C)=O)[C@@H](OC(C)=O)[C@H]4OC(C)=O)[C@@H]3CC[C@@H]2C1=O | 3.16 µM (active) | 
CCOC(=O)N/N=C1/C[C@@H](O)[C@@H](O)[C@@H]2[C@@H]3C(=O)N(C4CCCCC4)C(=O)[C@H]3CC[C@@H]12 |  | 26.9%
CC(=O)OC[C@@H]1O[C@@H](O/N=C2/C[C@@H](O)[C@@H](O)[C@@H]3[C@@H]4C(=O)N(Cc5ccccc5)C(=O)[C@H]4CC[C@H]23)[C@H](OC(C)=O)[C@H](OC(C)=O)[C@@H]1OC(C)=O | 3.16 µM (active) | 
CC(C)c1ccc2c(c1)CC[C@@H]1[C@@](C)(CN)CCC[C@@]21C | 1 µM (active) | 
CC(=O)OC[C@@H]1O[C@@H](O/N=C2/C[C@@H](O)[C@@H](O)[C@@H]3[C@@H]4C(=O)N(C5CCCCC5)C(=O)[C@H]4CC[C@H]23)[C@H](OC(C)=O)[C@H](OC(C)=O)[C@@H]1OC(C)=O | 3.98 µM (active) | 
CC(=O)OC[C@@H]1O[C@@H](O/N=C2/C[C@@H](O)[C@@H](O)[C@@H]3[C@@H]4C(=O)N(Cc5ccccc5)C(=O)[C@H]4CC[C@@H]23)[C@H](OC(C)=O)[C@H](OC(C)=O)[C@@H]1OC(C)=O | 3.98 µM (active) | 

Compound | Potency | activity change, negative = inhibition
CCN1C(=O)[C@H]2[C@@H]3[C@H](O)C=CC(=O)[C@H]3CC[C@H]2C1=O |  | 30%
O=C1[C@@H]2[C@H]3[C@H](O)[C@H](O)C/C(=N/OCc4ccccc4)[C@@H]3CC[C@H]2C(=O)N1c1ccc(F)cc1F |  | 25.4%
C#CCCCO/N=C1/[C@H]2O[C@@H]2[C@@H](O)[C@H]2[C@H]1CCn1c(=O)n(C)c(=O)n12 |  | 25.2%
C[C@@H](c1ccccc1)N1C(=O)[C@H]2[C@@H]3[C@H](O)C=CC(=O)[C@H]3CC[C@H]2C1=O |  | 30.6%
CO[C@H]1COC(=O)CCC[C@H](C)[C@H](OC)COC(=O)C/C=C\[C@@H]1C |  | 23.2%
CO[C@@H]1COC(=O)C/C=C\[C@H](C)COC(=O)[C@H](C)NC(=O)C/C=C\[C@H]1C |  | 27.4%
CCCCCCCC#Cc1ccccc1C(NC(=O)OC)C(C(=O)OC)C(=O)OC (stereo not given) |  | 10.8%
O=C(N/N=C1/C[C@@H](O)[C@@H](O)[C@@H]2[C@@H]3C(=O)N(Cc4ccccc4)C(=O)[C@H]3CC[C@H]12)OCc1ccccc1 |  | 23.2%
CC(=O)OC[C@@H]1O[C@@H](O/N=C2/C[C@@H](O)[C@@H](O)[C@@H]3[C@H]4C(=O)N(c5ccc(F)cc5F)C(=O)[C@@H]4CC[C@H]23)[C@H](OC(C)=O)[C@H](OC(C)=O)[C@@H]1OC(C)=O | 3.16 µM (active) | 
COC(=O)C/C=C\[C@@H](C)[C@@H](/C=N\OC[C@@H](O)COCc1ccco1)OC |  | 30.1%
CC(=O)OC[C@H]1O[C@@H](O/N=C\[C@@H](C)[C@H](OCc2ccccc2)C(C)C)[C@H](OC(C)=O)[C@@H](OC(C)=O)[C@H]1OC(C)=O | 3.98 µM (active) | 
CC(C)[C@H](NC(=O)OC(C)(C)C)[C@@H](O)CC(=O)OC(C)(C)C | 3.16 µM (active) | 
CCOC(=O)CCN1C(=O)[C@H]2[C@H]3[C@H](O)[C@H](O)C/C(=N/O[C@@H]4O[C@@H](COC(C)=O)[C@@H](OC(C)=O)[C@@H](OC(C)=O)[C@H]4OC(C)=O)[C@H]3CC[C@@H]2C1=O | 3.16 µM (active) | 
CC(C)=CCC/C(C)=C/CO/N=C1/C[C@@H](O)[C@@H](O)[C@@H]2[C@@H]3C(=O)N(C[C@@H]4CCCO4)C(=O)[C@H]3CC[C@@H]12 |  | 26.3%
CO[C@@H]1COC(=O)CC=C[C@@H](C)[C@@H]2C=C[C@H](O)[C@@H](COC(=O)[C@H](C)NC(=O)CC=C[C@H]1C)O2 |  | 36.6%
